# In PubChem BioAssay (EPA / NIEHS):
# Results filed as inconclusive are left out. The source made the active and inactive calls. The calls were made as follows, unless noted: active = hit-call score of the fitted dose curve at least 0.9, where 1 is the maximum; inactive = score below 0.9.
# Assays:
# [1] = CCTE_Shafer_MEA_acute_spike_number: CCTE's Neural Acute Assay for Total Number of Spikes, Shafer Lab (AID 2284008);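 as to AC50: curve fitted for decrease in spike count so AC50 reflects inhibitors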
# Method in brief: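 Rat primary cortical neurons on 48-well MEA plates, DIV 13 or 15, at 37 C. 40 min baseline then 40 min with compound (0.03-40 uM); spikes detected at 8x rms noise, expressed as percent change from baseline.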
# [2] = CCTE_Shafer_MEA_acute_firing_rate_mean: CCTE's Neural Acute Assay for Mean Firing Rate, Shafer Lab (AID 2284009);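 also: analyzed for loss of signal so actives lower firing rate relative to DMSO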
# Method in brief: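 Rat cortical neuron cultures matured to DIV 13 or 15, equilibrated 20 min at 37 C, then recorded 40 min for baseline. Compound (0.03-40 uM) added and a further 40 min recorded; percent change in mean firing rate calculated per well.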
# [3] = CCTE_Harrill_HTTr_Viability_MCF7: CCTE's 6-hour Cell Viability Assessment for the High-Throughput Transcriptomics (HTTr) Platform, in MCF-7 cells cultured in DMEM + 10% fetal bovine serum, Harrill Lab (AID 2284010)
# Method in brief: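 PI exclusion, high-content imaging; 8-pt dilution series, 6 h exposure; bidirectional fit vs DMSO (neg. ctrl/baseline); gain of signal = loss of membrane integrity.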
# [4] = CCTE_Harrill_HTTr_Apoptosis_MCF7: CCTE's 6-hour Apoptosis Assessment for the High-Throughput Transcriptomics (HTTr) Platform, in MCF-7 cells cultured in DMEM + 10% fetal bovine serum, Harrill Lab (AID 2284011)
# Method in brief: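 MCF-7 cells in DMEM + 10% FBS exposed 6 h to chemicals over an eight-point dilution series. Caspase-3/7 activation imaged by high-content CellEvent Green staining; fitted bidirectionally versus DMSO.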
# [5] = CCTE_Harrill_HTTr_CellCount_MCF7: CCTE's Cell Proliferation Assessment for the High-Throughput Transcriptomics (HTTr) Platform, Harrill Lab (AID 2284012; active = hit-call score of the fitted dose curve at least 0.9, where 1 is the maximum;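 also: count of Hoechst-stained nuclei per well by high-content imaging in MCF-7 cells; cells exposed to compound for six hours; intended direction is loss of nuclei count meaning fewer cells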)
# Method in brief: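 Readout: Hoechst nuclear count by high-content imaging. MCF-7, 8-point dilution series, 6 h exposure. Bidirectional fit vs DMSO baseline.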
# [6] = CCTE_Shafer_MEA_acute_burst_number: CCTE's Neural Acute Assay for Single-Electrode Bursts, Shafer Lab (AID 2284013)
# Method in brief: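 Percent change in single-electrode burst number per well, from 40-min recordings taken before and after adding compound (0.03-40 uM) to primary rat cortical neurons on MEA plates at DIV 13 or 15, 37 C.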
# [7] = CCTE_Shafer_MEA_acute_burst_duration_mean: CCTE's Neural Acute Assay for Mean Burst Duration, Shafer Lab (AID 2284014);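 also: hits are decreases in mean burst duration relative to DMSO controls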
# Method in brief: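 Rat cortical cultures, DIV 13/15; 40 min baseline, then 40 min with compound (0.03-40 uM), 37 C. Spikes: 300-5000 Hz band-pass, 8x rms threshold. Read-out: % change in mean single-electrode burst duration, DMSO-referenced, loss direction.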
# [8] = CCTE_Shafer_MEA_acute_per_burst_spike_number_mean: CCTE's Neural Acute Assay for Average Number of Spikes Per Burst, Shafer Lab (AID 2284015);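 also: hits are decreases in mean spikes per burst versus baseline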
# Method in brief: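 Read-out: percent change in mean spikes per burst, each well's post-exposure 40-min recording versus its own 40-min baseline. Rat cortical cultures, DIV 13 or 15, compounds 0.03-40 uM; DMSO is negative control, loss-of-signal fitting.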
# [9] = CCTE_Shafer_MEA_acute_interburst_interval_mean: CCTE's Neural Acute Assay for Mean Interburst Interval, Shafer Lab (AID 2284016);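 also: percent change of mean interburst interval versus each well's own pre-dose baseline; curves fitted for decrease in interburst interval relative to DMSO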
# Method in brief: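 Rat cortical cultures, DIV 13/15; 20 min equilibration, 40 min baseline, compound 0.03-40 uM, 40 min re-recording, 37 C. Spikes detected at 8x rms noise (300-5000 Hz band-pass). Endpoint: % change in interburst interval, fitted in loss direction vs DMSO.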
# [10] = CCTE_Shafer_MEA_acute_burst_percentage_mean: CCTE's Neural Acute Assay for Percentage of Spikes in a Burst, Shafer Lab (AID 2284017);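 as to AC50: curve fitted for loss of signal so potency reflects decreased burst percentage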
# Method in brief: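 Rat cortical cultures, DIV 13/15, 37 C. Spikes detected at 8x rms noise (300-5000 Hz band-pass). Burst spikes/total spikes averaged across electrodes per well; % change post- vs pre-treatment (40 min each), loss-of-signal fit vs DMSO.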
# THRB (gene 7068) = THRB (gene 7068) (UniProt P10828); assay: TOX21_TRB_COA_Antagonist_Followup_ratio: Tox21 Thyroid Hormone Receptor beta Antagonism through Coactivator Recruitment Follow-Up Assay, Ratio (AID 2283967; active = hit-call score of the fitted dose curve at least 0.9, where 1 is the maximum)
# Chain of THRB (gene 7068) (P10828 whole entry, looked up, the tested form may be a part): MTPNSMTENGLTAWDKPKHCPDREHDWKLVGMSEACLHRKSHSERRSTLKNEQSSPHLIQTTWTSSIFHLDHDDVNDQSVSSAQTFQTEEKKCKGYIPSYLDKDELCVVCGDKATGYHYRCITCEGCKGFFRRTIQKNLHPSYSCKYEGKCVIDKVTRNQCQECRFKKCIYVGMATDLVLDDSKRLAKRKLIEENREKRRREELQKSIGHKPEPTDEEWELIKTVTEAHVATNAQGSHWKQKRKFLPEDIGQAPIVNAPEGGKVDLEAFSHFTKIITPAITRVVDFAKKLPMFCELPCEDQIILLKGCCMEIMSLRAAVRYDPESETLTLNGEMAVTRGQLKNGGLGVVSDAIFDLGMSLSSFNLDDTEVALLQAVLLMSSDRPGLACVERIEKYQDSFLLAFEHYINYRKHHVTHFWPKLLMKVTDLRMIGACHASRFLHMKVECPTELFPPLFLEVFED
# Method in brief: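 GST-TRb LBD 5.0 nM + 0.10% BSA, compound added; fluorescein-SRC-2 peptide 200 nM, Tb-anti-GST Ab 2 nM. TR-FRET, ex 340 / em 520:495 ratio. Norm: DMSO 0%, T3 100%.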
# [11] = target: Retinoic acid receptor RXR-alpha (Homo sapiens) (UniProt P19793); assay: TOX21_TR_RXR_BLA_Antagonist_Followup_ratio: Tox21 Thyroid Hormone Receptor beta Retinoid X Receptor alpha (RXRa) Antagonism Beta-lactamase (BLA) Follow-Up Assay, Ratio (AID 2283972; active = hit-call score of the fitted dose curve at least 0.9, where 1 is the maximum)
# Chain of Retinoic acid receptor RXR-alpha (Homo sapiens) (P19793 whole entry, looked up): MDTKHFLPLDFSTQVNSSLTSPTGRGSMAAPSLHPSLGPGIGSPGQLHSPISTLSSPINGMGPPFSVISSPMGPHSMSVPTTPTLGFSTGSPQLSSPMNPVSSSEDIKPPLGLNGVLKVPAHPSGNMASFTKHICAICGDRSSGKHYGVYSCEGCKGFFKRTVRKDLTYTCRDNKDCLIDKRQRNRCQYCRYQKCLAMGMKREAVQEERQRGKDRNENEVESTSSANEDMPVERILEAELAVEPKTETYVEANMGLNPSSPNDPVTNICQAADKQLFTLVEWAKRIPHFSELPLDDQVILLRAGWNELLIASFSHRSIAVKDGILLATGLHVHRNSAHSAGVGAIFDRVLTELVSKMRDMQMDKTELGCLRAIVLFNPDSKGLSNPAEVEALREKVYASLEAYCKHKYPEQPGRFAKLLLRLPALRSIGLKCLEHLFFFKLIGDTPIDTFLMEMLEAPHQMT
# Method in brief: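 RXRa-UAS-bla HEK293T cells, 2,500/well in phenol red-free DMEM with 2% charcoal-stripped FBS, 5 h attachment, then compounds (11 concentrations, triplicate) for 16 h at 37C; FRET-B/GCCF4-AM substrate 2 h RT; 460:530 nm ratio, loss of signal vs DMSO.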
# [12] = TOX21_TR_RXR_BLA_Antagonist_Followup_viability: Viability Assessment in the Tox21 Thyroid Hormone Receptor beta Retinoid X Receptor alpha (RXRa) Antagonism Beta-lactamase (BLA) Follow-Up Assay (AID 2283979; active = hit-call score of the fitted dose curve at least 0.9, where 1 is the maximum)
# Method in brief: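 RXRa-bla HEK293T cells (2,500/well, phenol red-free DMEM, 2% charcoal-stripped FBS) were attached 5 h, then exposed to compounds at 11 concentrations in triplicate for 16 h at 37C. Viability measured by CellTiter-Glo ATP luminescence, bidirectional fitting versus DMSO.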
smiles,measurement,setting,value
COCCc1ccc(OCC(O)CNC(C)C)cc1 (configuration not stated),outcome,[1],inactive
same,outcome,[2],inactive
same,outcome,[3],inactive
same,outcome,[4],inactive
same,outcome,[5],inactive
same,outcome,[6],inactive
same,outcome,[7],inactive
same,outcome,[8],inactive
same,outcome,[9],inactive
same,outcome,[10],inactive
Oc1c(Cl)cc(Cl)c(Cl)c1Cc1c(O)c(Cl)cc(Cl)c1Cl,outcome,THRB (gene 7068),inactive
same,outcome,[11],inactive
same,AC50,[12],33.3 µM (active)
same,AC50,[1],0.266 µM (active)
same,AC50,[2],0.266 µM (active)
same,outcome,[3],inactive
same,outcome,[4],inactive
same,outcome,[6],inactive
same,outcome,[7],inactive
same,AC50,[8],0.155 µM (active)
same,AC50,[9],0.122 µM (active)
same,AC50,[10],0.163 µM (active)
Cc1ccc(-c2ccccc2)cc1,outcome,[3],inactive
same,outcome,[4],inactive
same,outcome,[5],inactive
CCOC(=O)c1ccc(N)cc1,outcome,[3],inactive
same,outcome,[4],inactive
CCCSc1ccc2nc(NC(=O)OC)[nH]c2c1,outcome,[3],inactive
same,outcome,[4],inactive
COc1cc([C@@H]2c3cc4c(cc3[C@@H](O[C@@H]3O[C@@H]5CO[C@@H](C)O[C@H]5[C@H](O)[C@H]3O)[C@H]3COC(=O)[C@H]23)OCO4)cc(OC)c1O,outcome,[3],inactive
same,outcome,[4],inactive
same,outcome,[5],inactive
c1ccc(CCc2ccccc2)cc1,outcome,[3],inactive
same,outcome,[4],inactive
same,outcome,[5],inactive
COCCOCCOCCO,outcome,[3],inactive
same,outcome,[4],inactive
CC1(C)O[C@@H]2C[C@H]3[C@@H]4CCC5=CC(=O)C=C[C@]5(C)[C@@]4(F)[C@@H](O)C[C@]3(C)[C@]2(C(=O)CO)O1,outcome,[3],inactive
same,outcome,[4],inactive
CN(c1nccc(=O)[nH]1)C1CCN(c2nc3ccccc3n2Cc2ccc(F)cc2)CC1,outcome,[3],inactive
same,outcome,[4],inactive
CC1=CC[C@@]23C[C@@H]1C(C)(C)[C@@H]2CC[C@H]3C,outcome,[3],inactive
same,outcome,[4],inactive
CC1(C)CCC[C@]2(C)[C@H]3CCO[C@]3(C)CC[C@@H]12,outcome,[1],inactive
same,outcome,[2],inactive
same,outcome,[6],inactive
same,outcome,[7],inactive
same,outcome,[8],inactive
same,outcome,[9],inactive
same,outcome,[10],inactive
C[C@@H]1CCN(C(=O)[C@H](CCCN=C(N)N)NS(=O)(=O)c2cccc3c2NC[C@H](C)C3)[C@@H](C(=O)O)C1,outcome,[3],inactive
same,outcome,[4],inactive
same,outcome,[5],inactive
COc1ccc(CCN2CCC(Nc3nc4ccccc4n3Cc3ccc(F)cc3)CC2)cc1,AC50,[3],76.2 µM (active)
same,outcome,[4],inactive
same,AC50,[5],79.2 µM (active)
CCCCCCC(CO)CCCC (configuration not stated),AC50,[1],5.36 µM (active)
same,AC50,[2],5.36 µM (active)
same,outcome,[6],inactive
same,outcome,[7],inactive
same,outcome,[8],inactive
same,AC50,[9],15 µM (active)
same,AC50,[10],4.14 µM (active)
O=C(O)c1cccnc1C(=O)O,outcome,[3],inactive
same,outcome,[4],inactive
same,outcome,[5],inactive
O=C(c1ccccc1)C(O)c1ccccc1 (configuration not stated),outcome,[3],inactive
same,outcome,[4],inactive
same,outcome,[5],inactive
CS(C)=O,outcome,[3],inactive
same,outcome,[4],inactive
C=CC(=O)OCCCC,outcome,[3],inactive
same,outcome,[4],inactive
CN(C)CCOC(C)(c1ccccc1)c1ccccn1 (configuration not stated),outcome,[3],inactive
same,outcome,[4],inactive
same,outcome,[5],inactive
CC1(C)O[C@@H]2[C@@H](CO[C@@]3(COS(N)(=O)=O)OC(C)(C)O[C@@H]23)O1,outcome,[3],inactive
same,outcome,[4],inactive
same,outcome,[5],inactive
Cc1ncc([N+](=O)[O-])n1CCO,outcome,[3],inactive
same,outcome,[4],inactive
C=C(C)[C@@H]1CC=C(C)C(=O)C1,outcome,[3],inactive
same,outcome,[4],inactive
CC=Cc1ccc(OC)c(OC)c1,outcome,[3],inactive
same,outcome,[4],inactive
Nc1ccccc1[N+](=O)[O-],outcome,[3],inactive
same,outcome,[4],inactive
CC(C)NCC(O)COc1ccc(CC(N)=O)cc1 (configuration not stated),outcome,[3],inactive
same,outcome,[4],inactive
COC(=O)c1ccc(C)cc1C1=NC(C)(C(C)C)C(=O)N1 (configuration not stated) (tested in a mixture with another compound),outcome,[3],inactive
same,outcome,[4],inactive
COc1ccc(COC(C)=O)cc1,outcome,[3],inactive
same,outcome,[4],inactive
same,outcome,[5],inactive
CN1C(=O)c2ccccc2C1=O,outcome,[3],inactive
same,outcome,[4],inactive
same,outcome,[5],inactive
O=C(O)CCCCCCCCC(=O)O,outcome,[3],inactive
same,outcome,[4],inactive
OC[C@H]1O[C@@H](Oc2ccc(O)cc2)[C@H](O)[C@@H](O)[C@@H]1O,outcome,[3],inactive
same,outcome,[4],inactive
same,outcome,[5],inactive
OCCc1ccccc1,outcome,[3],inactive
same,outcome,[4],inactive
same,outcome,[5],inactive
CCC(C)=O,outcome,[3],inactive
same,outcome,[4],inactive
same,outcome,[5],inactive
CC(C)(CO)[C@@H](O)C(=O)NCCC(=O)O,outcome,[3],inactive
same,outcome,[4],inactive
same,outcome,[5],inactive
O=[N+]([O-])c1cccc(Cl)c1,outcome,[3],inactive
same,outcome,[4],inactive
same,outcome,[5],inactive
CS(=O)(=O)OCCCCOS(C)(=O)=O,outcome,[3],inactive
same,outcome,[4],inactive
same,outcome,[5],inactive
CS(=O)(=O)c1ccc(Cl)cc1,outcome,[3],inactive
same,outcome,[4],inactive
same,outcome,[5],inactive
CC1(C)C2=CCCC(C)(C)[C@]23CC[C@H]1C3,outcome,[3],inactive
same,outcome,[4],inactive
O=C1c2ccccc2C(=O)c2c(O)ccc(O)c21,outcome,[3],inactive
same,outcome,[4],inactive
same,outcome,[5],inactive
CCCN(CCC)S(=O)(=O)c1ccc(C(=O)O)cc1,outcome,[3],inactive
same,outcome,[4],inactive
Brc1ccc(Br)c(Br)c1,outcome,[3],inactive
same,outcome,[4],inactive
COC(=O)Nc1ccc(Cl)c(Cl)c1,outcome,[3],inactive
same,outcome,[4],inactive
same,outcome,[5],inactive
CC(C)c1ccccc1O,outcome,[3],inactive
same,outcome,[4],inactive
same,outcome,[5],inactive
ON=C1CCCCC1,outcome,[3],inactive
same,outcome,[4],inactive
same,outcome,[5],inactive
C=CCOC(=O)CCCCCC,outcome,[3],inactive
same,outcome,[4],inactive
same,outcome,[5],inactive
O=C(O)c1ccc(O)cc1,outcome,[3],inactive
same,outcome,[4],inactive
same,outcome,[5],inactive
CC(C)(C)CC(C)(C)c1ccc(OCCOCC[N+](C)(C)Cc2ccccc2)cc1,outcome,[3],inactive
same,outcome,[4],inactive
same,outcome,[5],inactive
